High-throughput results: PubChem BioAssay, Buhrlage Lab, Dana-Farber Cancer Institute and Novartis Institutes for BioMedical Research (Cambridge, Mass)
The list is not random: actives were taken first. Their share in the collection is about 4.6%.
USP7 inh: human USP7 deubiquitinase inhibition | Q93009 | purified USP7, Ub-rhodamine cleavage fluorescence | inhibition, % at 20 µM | 47,000 tested, 0.3% active
Target sequence (Q93009 whole entry, looked up): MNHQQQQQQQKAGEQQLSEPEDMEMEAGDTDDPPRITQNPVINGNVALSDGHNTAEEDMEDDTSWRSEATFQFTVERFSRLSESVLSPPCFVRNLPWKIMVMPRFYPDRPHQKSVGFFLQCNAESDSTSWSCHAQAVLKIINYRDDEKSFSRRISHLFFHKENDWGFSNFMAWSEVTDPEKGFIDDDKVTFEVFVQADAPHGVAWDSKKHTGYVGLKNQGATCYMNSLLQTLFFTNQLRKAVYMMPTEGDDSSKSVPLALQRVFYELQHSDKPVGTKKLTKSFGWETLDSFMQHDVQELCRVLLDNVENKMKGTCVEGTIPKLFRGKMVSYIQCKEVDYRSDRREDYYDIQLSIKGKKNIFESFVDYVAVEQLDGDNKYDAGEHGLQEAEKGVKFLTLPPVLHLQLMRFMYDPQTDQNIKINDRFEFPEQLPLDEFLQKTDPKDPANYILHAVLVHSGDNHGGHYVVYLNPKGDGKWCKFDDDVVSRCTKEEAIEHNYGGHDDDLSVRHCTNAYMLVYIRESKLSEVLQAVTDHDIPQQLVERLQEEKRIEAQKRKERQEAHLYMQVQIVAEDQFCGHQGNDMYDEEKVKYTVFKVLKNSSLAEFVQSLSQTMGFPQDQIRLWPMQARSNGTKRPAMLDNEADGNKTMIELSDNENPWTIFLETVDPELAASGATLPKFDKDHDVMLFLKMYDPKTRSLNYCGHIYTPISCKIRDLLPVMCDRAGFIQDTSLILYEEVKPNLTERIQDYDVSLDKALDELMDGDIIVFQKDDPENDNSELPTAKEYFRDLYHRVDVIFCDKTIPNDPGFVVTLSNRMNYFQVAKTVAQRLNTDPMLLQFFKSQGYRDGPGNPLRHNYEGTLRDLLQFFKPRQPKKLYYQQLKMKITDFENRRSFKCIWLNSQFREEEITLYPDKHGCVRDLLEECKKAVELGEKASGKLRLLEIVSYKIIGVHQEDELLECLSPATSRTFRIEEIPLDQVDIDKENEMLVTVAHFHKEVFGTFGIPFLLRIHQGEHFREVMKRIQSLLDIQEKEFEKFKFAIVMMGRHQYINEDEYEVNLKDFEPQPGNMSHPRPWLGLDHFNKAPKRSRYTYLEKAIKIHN
USP10 block: human USP10 deubiquitinase inhibition | 47,000 tested, 1.1% active | purified USP10, Ub-rhodamine fluorescence, 60 min | inhibition, % at 20 µM
UCHL1 block: inhibitors of human UCHL1 deubiquitinase | purified UCHL1, Ub-rhodamine cleavage fluorescence | 47,000 tested, 0.2% active | inhibition, % at 20 µM | P09936 | AID 1645859
USP8 block: blocks human USP8 ubiquitin-rhodamine cleavage. P40818. 47,000 tested, 4.2% active. purified USP8, Ub-rhodamine cleavage fluorescence, 30 min. inhibition, % at 20 µM
An asterisk follows results filed as active. No stated cut-off is given here; in the data, active means inhibition above about 30%; inactive means the rest.

SMILES | USP7 inh | USP10 block | UCHL1 block | USP8 block
CCCCCCCCCC(CCCCCCCCCC(=O)O)O[C@H]1O[C@@H](COC(C)=O)[C@H](O)[C@@H](OC(=O)CC(=O)O)[C@H]1O (some centres not stated) | -43 | 41* | 2 | 7
CCn1nc(C(=O)OCC(=O)Nc2ccccc2Oc2ccccc2)c2ccccc2c1=O | 4 | 2 | 1 | 1
CC(=O)c1c(O)c2ccccc2n(C2CCCCC2)c1=O | -15 | -8 | -13 | 49*
Cc1ccc(NCc2cc3c(-c4ccc(F)cc4)nn(-c4ccccc4)c3[nH]c2=O)cc1C | 17 | 6 | 1 | 77*
O=C(CCCn1c(=O)c2cc(Cl)ccc2n(CC(=O)Nc2cccc(F)c2)c1=O)NCc1ccco1 | -3 | 28 | -3 | 30*
O=C(Nc1ccc(Oc2ccccc2)cc1)c1c(F)cccc1Cl | 3 | 8 | 5 | -112
CC(Sc1ncnc2nc[nH]c12)C(=O)Nc1ccc(Br)cc1F (configuration not stated) | 11 | 22 | 1 | 74*
Cc1sc(NC(=O)/C=C/c2ccco2)nc1-c1ccccc1 | 9 | 4 | 7 | 0
COc1ccc2c(c1)c(=O)c(C(=O)c1ccc(Cl)cc1)cn2CC(=O)Nc1ccc(Cl)cc1 | 0 | -2 | -4 | 16
O=C(Nc1cccnc1)c1[nH]nc2c1COc1ccccc1-2 | -33 | -1 | -16 | -10
O=C(c1ccccc1)c1c(-c2ccccc2)oc2ccc(NS(=O)(=O)c3ccc(Cl)cc3)cc12 | 16 | 33* | 10 | 23
CCn1c(CCNC(=O)c2ccccc2)nc2ccccc21 | 0 | -2 | 0 | -4
Cc1cc(NC(=O)c2cc(-c3cccnc3)n[nH]2)ccc1Br | 39* | 38* | 16 | 98*
CCc1nc(-c2cccc(NC(=O)C3CC(=O)N(c4ccc(C)c(C)c4)C3)c2)no1 (configuration not stated) | 9 | 19 | 4 | 39*
O=C(Nc1ccccc1-c1nc2ccccc2[nH]1)c1ccc(Br)cc1 | 2 | 4 | -3 | 11
Cc1ccccc1C(=O)Nc1cccc(-n2cnnn2)c1C | -7 | -6 | -12 | -4
O=C(O)Cn1cc2c(n1)CCCCCC2 | -1 | 0 | -1 | 3
Cc1cc(Nc2ccc(C)c(Cl)c2)n2nc(-c3cccnc3)nc2n1 | 3 | -8 | 0 | 10
O=C1CC[C@H](c2ccc(O)c3c2C(=O)C[C@H](O)[C@@H]3O)c2cccc(O)c21 | -41 | -1 | -40 | -144
O=C(Oc1ccc(-c2csnn2)cc1)C1CC1 | -30 | 1 | -2 | 4
COc1cccc(NC(=O)c2ccc(-c3csc(C)n3)cc2)c1 | -5 | 2 | 0 | -10
O=C(N[C@H]1[C@H](O)[C@H](O)C[C@@H]1c1ccc(C(F)(F)F)cc1)C1CCC1 | -8 | 0 | -2 | -5
COc1ccc(CCNC(=O)Cn2c(=O)c3sccc3n(Cc3cccc([N+](=O)[O-])c3)c2=O)cc1OC | 2 | 32* | 3 | 27
COc1ccc(-n2nnnc2CNC(=O)COc2ccc(C(C)C)cc2)cc1 | -2 | 3 | 5 | 1
Cc1sc2ncnc(SCC(=O)c3cc(C)n(Cc4ccco4)c3C)c2c1C | -2 | 2 | -1 | 63*
SMILES | USP7 inh | USP10 block | UCHL1 block | USP8 block
O=C1CC(c2ccccc2)n2nc(NC(=O)c3ccccc3F)nc2N1 (configuration not stated) | 0 | 0 | -1 | 44*
O=C(Cc1c(F)cccc1Cl)N1CCC[C@@H]1[C@@H](O)c1nccs1 | 3 | 0 | 0 | -3
Cc1ccc(-c2cc(C(=O)Nc3ccccc3Cl)[nH]n2)c(O)c1C | 8 | 15 | -1 | 33*
O=C(CSc1nnc2c3ccccc3nc(-c3ccco3)n12)N1CCCc2ccccc21 | 1 | 48* | -2 | 34*
COc1cccc(CNc2cc(C(C)C)nc3nc(-c4cccnc4)nn23)c1 | 2 | 1 | 2 | 6
c1cc2c(cc1-c1cc(C3CCCCCN3)no1)OCO2 (configuration not stated) | 3 | -1 | 1 | -1
Cc1cc(OCC(=O)Nc2ccccc2C#N)nc(-c2ccc(F)cc2)n1 | -10 | -10 | -11 | -15
Cn1c(=O)c2c(nc(CN3CCc4ccccc4C3)n2CC(=O)c2ccccc2)n(C)c1=O | -8 | -5 | -2 | 36*
CCn1c(=O)n(CC(=O)c2ccc(F)cc2F)c2c(C(N)=O)nc(-c3ccco3)nc21 | 25 | 7 | 13 | 48*
Cc1nn(C)cc1NC(=O)Nc1ccc(F)cc1 | 4 | 0 | 1 | 7
O=c1[nH]c(C2CCN(S(=O)(=O)c3ccc(S(=O)(=O)NC4CCCCC4)cc3)CC2)nc2c1nnn2Cc1ccc(F)cc1 | 8 | 36* | 7 | 36*
